Our source for the outcome, Potency and max response values is PubChem BioAssay (NCATS).

Each structure is given as a SMILES string. Several values for one entry are separate records, joined by “and”; a condition that tells them apart may be missing. Equal values may be shown once. A number with no mark means an inactive call. Inconclusive results are not listed. Activity calls are given as the source filed them. Calls come from the whole dose curve; as a rule, active = well fitted curve in the direction sought with a large enough effect; inconclusive = small, poorly fitted or top-dose-only effect, or another doubt; inactive = no such curve, though single readings can be large; an effect the other way counts as inactive or inconclusive.

Assay [1] deals with Lysine-specific demethylase 5B (Homo sapiens) (UniProt Q9UGL1). The assay is described as follows: Optimization screen for KDM5B Histone Demethylases FDH coupled qHTS against the LOPAC library (AID 1347166). Note: 0% is about no effect. In a few lines:
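KDM5BDeltaAP (200nM final) preincubated 10 min with compound, then 12.5uM H3K4Me3, 25uM a-ketoglutarate, ascorbate, Fe(II), NAD+ and FDH added; 50mM HEPES pH 7.5, 0.01% Tween-20. NADH fluorescence (340/450 nm) change over 30 min, room temperature.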
Background: In qHTS, concentration-response curves come from the screen itself.

Assay [2] is described as follows: qHTS to identify inhibitors of the type 1 interferon - major histocompatibility complex class I in skeletal muscle: primary screen against the NCATS LOPAC collection (AID 1347405).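 Note: lytic HiBiT luminescence reporting HLA-B protein level.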 Note: potency is the fitted concentration of half-maximal effect. In a few lines: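 Luminescence from HiBiT fused to endogenous HLA-B in CRISPR-engineered human myoblasts served as the read-out. Cells received 4.0 ng/ml IFN-beta plus compound (seven concentrations, 1:4.3 steps, highest 46 uM final) for 24 hrs before lytic detection.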

Assay [3] has as its target Protein phosphatase 1D (Homo sapiens) (UniProt O15297). The assay is described as follows: RapidFire Mass Spectrometry qHTS Assay for Modulators of WT P53-Induced Phosphatase 1 (WIP1) (AID 1347424).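 Note: amount of dephosphorylated VEPPL-S-QETFS peptide product formed by WIP1; series mostly up to about 63 µM; plate controls were DMSO wells for no effect and GSK830371 inhibitor control at 10 µM for full effect.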 A digest of the protocol:
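10 nM WIP1 preincubated with compounds 1 hr at room temperature in pH 7.5 Tris buffer with 30 mM MgCl2, 1 mM TCEP; 2 uM VEPPL-pS-QETFS phosphopeptide for 5 min, formic acid quench; dephosphorylated product quantified by RapidFire MS against labelled standard.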

Assay [4] shares this target. The assay is described as follows: Rhodamine-PBP qHTS Assay for Modulators of WT P53-Induced Phosphatase 1 (WIP1) (AID 1347425). Note: % of control where 0% means no effect. A digest of the protocol: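 Read-out: Rhodamine-PBP fluorescence (ex 525/em 598 nm) for released Pi, read each minute for 11 min after adding 10 uM VEPPL-pS-QETFS; signal taken as f1 minus pre-substrate f0. Enzyme 5 nM WIP1 with 1 hr room-temperature compound preincubation.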

Assay [5] can be described thus: Validation qHTS assay for inhibitors of Activation Induced Cytidine Deaminase (AID): UDG Counterscreen signal (AID 1347427). Note: 0% is about no effect. In a few lines: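 Counterscreen read of UDG activity (2 U/mL, 4/3x) in the FRET deamination format with AID (1 uM, 4/3x), DJC20/DJC23 substrates (250 nM, 4x), 4 h at room temperature. NaOH stop, fluorescence at 560 ex/665 em.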
Assay [6] addresses Single-stranded DNA cytosine deaminase (Homo sapiens) (UniProt Q9GZX7). Description: Validation qHTS assay for inhibitors of Activation Induced Cytidine Deaminase (AID): AID signal (AID 1347429). Note: % is set by controls: 0 for no effect and ±100 for the full control effect. A digest of the protocol:
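Fluorescence at 540 nm excitation and 590 nm emission reports ssDNA cytosine deamination by AID, with UDG in the same well. Compound-treated reactions ran 4 hr at room temperature with DJC20/DJC23 substrate, followed by 30 min NaOH treatment.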

Assay [7] is described as follows: Primary qHTS for inhibitors of La Crosse Virus (LACV) - induced cell death in SH-SY5Y cells (AID 1508616).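 Note: top concentration of the series differs between compounds; 0% = infected DMSO wells and 100% = uninfected DMSO wells; higher means more rescue of cells from virus-induced death.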 A digest of the protocol:
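Protection against LACV-induced cell death is scored in SH-SY5Y cells exposed to compounds and virus (0.01 MOI) for 6 days. Data normalized to virus-infected DMSO wells and virus-free DMSO wells.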

Assay [8] deals with Calcium and integrin-binding protein 1 (Homo sapiens) (UniProt Q99828). The assay is described as follows: Primary qHTS for Identification of Calcium Integrin Binding Protein 1 (CIB1) Competitor (AID 1508620).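 Note: GST tagged CIB1 binding a fluorescein labelled alphaIIb integrin peptide tracer; top concentration of the series differs between compounds; % is set by controls: 0 for no effect and ±100 for the full control effect.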 A digest of the protocol:
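Fluorescence polarization competition: GST-tagged CIB1 (1 uM final) preincubated with compound 15 min at room temperature, then FITC-labelled alphaIIb peptide (100 nM final) added. After 15 min at room temperature, polarization read at Ex 480/Em 540.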

Assay [9] can be described thus: Primary qHTS for small molecule stabilizers of the endoplasmic reticulum resident proteome: Secreted ER Calcium Modulated Protein (SERCaMP) assay (AID 1508630). Note: % is set by controls: 0 for no effect and ±100 for the full control effect. A digest of the protocol: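 GLuc-SERCaMP-expressing SH-SY5Y cells, pretreated 16 h with compound, are challenged with thapsigargin to empty ER calcium stores; after 4 h, coelenterazine is added directly to the medium and luminescence is imaged.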

The nature of assay [10]: qHTS to identify inhibitors of the type 1 interferon - major histocompatibility complex class I in skeletal muscle: primary screen against the NCATS Pharmaceutical Collection (AID 1347407). Note: % is set by controls: 0 for no effect and ±100 for the full control effect. In a few lines: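 Luminescence from HiBiT-tagged endogenous HLA-B*08:01 served as the read-out of IFN-beta-induced MHC class I in CRISPR-engineered C25cl48 myoblasts. Cells received 4 ng/ml IFN-beta plus compound (high final 46 uM, […]) for 24 h.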

Assay [11] in a line: Counterscreen qHTS for small molecule stabilizers of the endoplasmic reticulum resident proteome: GLuc-NoTag assay (AID 1508627). Note: potency is the fitted concentration of half-maximal effect. In a few lines: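 SH-SY5Y cells stably expressing constitutively secreted GLuc without SERCaMP tag, exposed to compound for 19 hr, then to 100 nM thapsigargin for 4 hr at 37C. Medium luciferase was read by coelenterazine luminescence without lysis.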
(In general: Counterscreens check selectivity or assay interference.)

The nature of assay [12]: Confirmatory qHTS for small molecule stabilizers of the endoplasmic reticulum resident proteome: Secreted ER Calcium Modulated Protein (SERCaMP) assay (AID 1508628). Note: nearly all actives have a fitted effect of over 40% in size. Note: potency is the fitted concentration of half-maximal effect. In a few lines:
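SH-SY5Y cells stably expressing GLuc-SERCaMP, treated 16 h with compound (primary 1.53, 7.67, 38.3 uM; confirmation 11 concentrations, up to 76.6 uM), then 100 nM thapsigargin for 4 h. Secreted Gaussia luciferase in medium read by coelenterazine luminescence.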

Assay [13] can be described thus: Cell Viability qHTS for small molecule stabilizers of the endoplasmic reticulum resident proteome (AID 1508629).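 Note: compound exposure about 46 h in total before the viability read.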 Note: potency is the fitted concentration of half-maximal effect. The settings on record: cell viability counter-screen, 100 nM thapsigargin for final 4 h.
The nature of assay [14]: Vero cells viability qHTS for Zika virus inhibitors (AID 1347167). Note: potency is the fitted concentration of half-maximal effect. A digest of the protocol:
(§1)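 Cells seeded at 2.5 x 10^5 cells/mL in DMEM with 4% FBS and attached overnight at 37 degrees C, then exposed to compound for 24 to 48 hours. Viability read as ATP content by CellTiter Glo luminescence.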

The nature of assay [15]: HepG2 cells viability qHTS for Zika virus inhibitors (AID 1347168). Note: % is set by controls: 0 for no effect and ±100 for the full control effect. A digest of the protocol:
as §1

Assay [16] in a line: Tertiary RLuc qRT-PCR qHTS assay for Zika virus inhibitors (AID 1347169). Note: nearly all actives have a fitted effect of over 55% in size. Note: potency is the fitted concentration of half-maximal effect. In a few lines:
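Vero, 1,000 cells/well, o/n 37 C; cpd pinned in DMSO; ZIKV-RLuc Cambodian, MOI 1-2, 48-72 h 37 C; live-cell RLuc substrate, lum read at 1-1.5 h.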
In general terms: Real-time PCR tracks product formation cycle by cycle.

Assay [17] deals with Calcium and integrin-binding protein 1 (Homo sapiens) (UniProt Q99828). The assay is described as follows: Confirmatory qHTS for Identification of Calcium Integrin Binding Protein 1 (CIB1) Competitor (AID 1508617). Note: % is set by controls: 0 for no effect and ±100 for the full control effect; nearly all actives have a fitted effect of over 65% in size. A digest of the protocol: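 Fluorescence polarization competition: CIB1-GST (1 uM final) in 5 mM HEPES pH 7.4, 125 mM NaCl, 5 mM CaCl2, 0.01% Tween20 preincubated 15 min RT with compound (up to 114 uM), then FITC-alphaIIb peptide (100 nM) added, 15 min RT.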
Sequence of Calcium and integrin-binding protein 1 (Homo sapiens) (Q99828 whole entry, looked up): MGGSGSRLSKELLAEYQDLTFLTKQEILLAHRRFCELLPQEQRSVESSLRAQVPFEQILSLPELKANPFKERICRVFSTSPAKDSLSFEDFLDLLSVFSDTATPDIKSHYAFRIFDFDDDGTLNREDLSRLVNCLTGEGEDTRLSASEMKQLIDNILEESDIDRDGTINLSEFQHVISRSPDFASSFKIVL

Assay [18] can be described thus: qHTS to identify inhibitors of the type 1 interferon - major histocompatibility complex class I in skeletal muscle: primary screen against the NCATS Mechanism Interrogation Plate v5.0 (MIPE) Libary (AID 1347411).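 Note: plate controls were vehicle for no effect and reference inhibitor for full effect; nearly all actives have a fitted effect of over 65% in size.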 A digest of the protocol: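 Luminescence from HiBiT-tagged endogenous HLA-B*08:01 served as the MHC class I read-out. CRISPR-engineered C25cl48 human myoblasts received 4.0 ng/ml IFN-beta plus compound for 24 hrs, with an 11-point, 1:3 series topping at 46 uM final.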

Assay [19] can be described thus: qHTS for inhibitors of adenylyl cyclases using a fission yeast platform: a pilot screen against the NCATS LOPAC library (AID 1347410).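 Note: plate controls were DMSO vehicle for no effect and DPI positive control for full effect.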 A digest of the protocol:
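Fission yeast qHTS: CHP2027 cells (AC9-GNAS-PDE4D2, fbp1-GFP), 5x10^6 cells/mL working density, EMM + His/Lys/Ura; LOPAC at up to 57 µM final; 18 h dark, 30C; GFP by laser cytometry. DPI positive control, DMSO vehicle.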

In assay [20] the target is Calcium and integrin-binding protein 1 (Homo sapiens) (UniProt Q99828). The assay is described as follows: Validation qHTS for Identification of Calcium Integrin Binding protein 1 (CIB1) Competitor (AID 1508618). Note: % is set by controls: 0 for no effect and ±100 for the full control effect. A digest of the protocol: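 CIB1-GST (1 uM final) in 5 mM HEPES pH 7.4, 125 mM NaCl, 5 mM CaCl2, 0.01% Tween20 was preincubated 15 min at room temperature with compound (up to 114 uM), then FITC-alphaIIb peptide (100 nM) added for 15 min; fluorescence polarization read.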

Sequence of Protein phosphatase 1D (Homo sapiens) (O15297 whole entry, looked up): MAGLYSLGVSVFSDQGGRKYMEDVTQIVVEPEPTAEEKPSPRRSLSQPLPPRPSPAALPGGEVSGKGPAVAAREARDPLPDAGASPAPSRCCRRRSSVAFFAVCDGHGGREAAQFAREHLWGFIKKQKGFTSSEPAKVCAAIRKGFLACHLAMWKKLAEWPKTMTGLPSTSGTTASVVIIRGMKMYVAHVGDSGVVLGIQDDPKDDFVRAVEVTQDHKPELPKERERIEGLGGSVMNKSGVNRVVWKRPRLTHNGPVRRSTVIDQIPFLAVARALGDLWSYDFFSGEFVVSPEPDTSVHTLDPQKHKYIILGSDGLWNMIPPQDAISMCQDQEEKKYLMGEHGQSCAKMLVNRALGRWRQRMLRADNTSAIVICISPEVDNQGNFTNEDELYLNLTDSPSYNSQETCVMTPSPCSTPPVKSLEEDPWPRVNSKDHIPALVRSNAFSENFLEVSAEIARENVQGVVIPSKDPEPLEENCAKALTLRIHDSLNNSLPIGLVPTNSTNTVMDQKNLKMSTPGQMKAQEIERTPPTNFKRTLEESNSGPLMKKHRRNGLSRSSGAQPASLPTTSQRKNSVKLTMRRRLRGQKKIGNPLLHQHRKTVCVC
Sequence of Single-stranded DNA cytosine deaminase (Homo sapiens) (Q9GZX7 whole entry, looked up): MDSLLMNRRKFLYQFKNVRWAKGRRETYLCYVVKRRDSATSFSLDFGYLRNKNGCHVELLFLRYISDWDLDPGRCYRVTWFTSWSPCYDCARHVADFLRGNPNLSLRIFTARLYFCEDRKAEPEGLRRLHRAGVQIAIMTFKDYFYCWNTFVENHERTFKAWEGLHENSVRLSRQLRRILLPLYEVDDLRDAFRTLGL
Sequence of Lysine-specific demethylase 5B (Homo sapiens) (Q9UGL1 whole entry, looked up): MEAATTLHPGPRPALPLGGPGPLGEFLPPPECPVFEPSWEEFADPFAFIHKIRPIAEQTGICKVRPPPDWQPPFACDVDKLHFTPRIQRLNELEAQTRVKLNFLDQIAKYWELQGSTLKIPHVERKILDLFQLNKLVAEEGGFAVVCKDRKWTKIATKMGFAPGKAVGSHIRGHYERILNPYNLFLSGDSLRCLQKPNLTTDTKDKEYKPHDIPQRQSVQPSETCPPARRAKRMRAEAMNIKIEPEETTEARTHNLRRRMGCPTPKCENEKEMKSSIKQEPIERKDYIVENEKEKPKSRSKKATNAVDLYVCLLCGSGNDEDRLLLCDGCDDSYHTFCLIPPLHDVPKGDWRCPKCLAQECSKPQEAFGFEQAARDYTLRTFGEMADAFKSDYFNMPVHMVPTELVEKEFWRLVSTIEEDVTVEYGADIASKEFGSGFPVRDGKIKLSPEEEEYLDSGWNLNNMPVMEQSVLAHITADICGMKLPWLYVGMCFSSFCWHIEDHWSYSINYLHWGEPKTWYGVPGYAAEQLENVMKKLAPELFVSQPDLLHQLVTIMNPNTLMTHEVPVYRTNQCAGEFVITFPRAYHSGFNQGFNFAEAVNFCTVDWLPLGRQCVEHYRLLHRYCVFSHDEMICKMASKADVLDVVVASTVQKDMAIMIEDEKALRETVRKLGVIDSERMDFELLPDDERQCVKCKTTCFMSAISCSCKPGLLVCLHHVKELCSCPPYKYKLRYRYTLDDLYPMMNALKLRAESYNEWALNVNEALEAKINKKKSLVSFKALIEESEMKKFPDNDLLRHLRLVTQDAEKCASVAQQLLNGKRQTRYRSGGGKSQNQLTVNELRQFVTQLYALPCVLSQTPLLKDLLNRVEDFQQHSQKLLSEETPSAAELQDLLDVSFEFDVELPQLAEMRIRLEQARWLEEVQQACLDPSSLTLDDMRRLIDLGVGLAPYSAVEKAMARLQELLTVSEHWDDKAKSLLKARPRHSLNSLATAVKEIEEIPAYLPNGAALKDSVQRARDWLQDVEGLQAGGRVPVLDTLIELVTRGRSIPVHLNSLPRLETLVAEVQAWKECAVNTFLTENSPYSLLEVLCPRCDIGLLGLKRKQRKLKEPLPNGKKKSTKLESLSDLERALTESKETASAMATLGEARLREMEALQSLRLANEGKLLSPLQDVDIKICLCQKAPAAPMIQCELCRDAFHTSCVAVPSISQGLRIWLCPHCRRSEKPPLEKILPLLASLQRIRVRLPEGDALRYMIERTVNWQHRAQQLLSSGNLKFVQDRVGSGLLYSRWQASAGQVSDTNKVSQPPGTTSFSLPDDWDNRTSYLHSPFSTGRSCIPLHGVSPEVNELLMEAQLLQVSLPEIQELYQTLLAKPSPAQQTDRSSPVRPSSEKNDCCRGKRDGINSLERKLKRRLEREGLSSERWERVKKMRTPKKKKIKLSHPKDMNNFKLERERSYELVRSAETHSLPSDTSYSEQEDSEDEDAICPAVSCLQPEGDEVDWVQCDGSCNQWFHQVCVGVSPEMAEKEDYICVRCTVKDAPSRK

For the compound `COCCOC(=O)C1=C(C)NC(C)=C(C(=O)OC/C=C/c2ccccc2)C1c1cccc([N+](=O)[O-])c1` (configuration not stated), the call in assay [1], in assay [3], in assay [4], in assay [7] and in assay [8] was inactive. Also, the Potency in [2] is 22.4 µM (active). Besides, the Potency result in assay [5], in assay [6] and in [9] was “inactive” throughout.
Take `Nc1cc(=O)[nH]c(N)n1`: the compound was classed as inactive in [1], in assay [3], in [4], in assay [7] and in assay [8]. Besides, the Potency entry in assay [2], in assay [10], in assay [5], in assay [6] and in [9] was “inactive” in each case.
With `CNCCC(Oc1ccc(C(F)(F)F)cc1)c1ccccc1` (configuration not stated), the call in assay [1], in [3] and in [4] was inactive. Also, the Potency result in assay [10], in assay [12] and in [9] was “inactive” throughout. Further, the Potency in assay [11] was 44.7 µM (active); in [13], 25.1 µM (active).
For the compound `CC(C)(C(=O)O)c1ccc(C(O)CCCN2CCC(C(O)(c3ccccc3)c3ccccc3)CC2)cc1` (configuration not stated), the compound was classed as inactive in assay [1], in [3], in assay [4] and in [7]. The Potency result in assay [2] and in assay [10] was “inactive” throughout.
Take `Cc1cc(C(C#N)c2ccc(Cl)cc2)c(Cl)cc1NC(=O)c1cc(I)cc(I)c1O` (configuration not stated): the Potency is 13.1 µM (active) in assay [14]; 6.58 µM (active) and 16.5 µM (active) in assay [16]. The call in [15] and in assay [7] was inactive. Moreover, the Potency entry in [10] and in [17] was “inactive” each time.
As for `CN(C)CCCN1c2ccccc2Sc2ccc(Cl)cc21`, the outcome in assay [1], in assay [3], in assay [4], in assay [7] and in assay [8] was inactive. For the same compound, the Potency result in assay [5], in [6] and in assay [9] was “inactive” throughout.
For the compound `OCc1cc(C(O)CNCCCCCCOCCCCc2ccccc2)ccc1O` (configuration not stated), the Potency result in assay [10], in [5], in assay [6] and in assay [9] was “inactive” throughout. The outcome in assay [3], in assay [4], in [7] and in [8] was inactive.
In the case of `CN(N=O)C(=O)N[C@@H]1[C@@H](O)[C@H](O)[C@@H](CO)O[C@@H]1O`, the Potency entry in assay [10], in [18] and in [9] was “inactive” in each case. Besides, the call in assay [3], in assay [4], in assay [7] and in [8] was inactive.
For `CSc1ccc2c(c1)C(N1CCN(C)CC1)Cc1ccccc1S2` (configuration not stated), the outcome in assay [1], in assay [19], in assay [3], in assay [4], in assay [7] and in [8] was inactive. Further, the Potency entry in [5] and in assay [6] was “inactive” in each case.
In the case of `CNCCCC1c2ccccc2C=Cc2ccccc21`, the Potency result in assay [2], in assay [10], in assay [5], in [6] and in assay [12] was “inactive” in each case. Also, the result in assay [3], in assay [4], in assay [7], in assay [20] and in assay [8] was inactive.
Take `O=C1NC(=O)[C@@]2(CCOc3ccc(F)cc32)N1`: the Potency result in assay [2] and in [9] was “inactive” each time. Besides, the compound was called inactive in assay [3], in [4], in assay [7] and in assay [8].
With `NC1[C@H]2CN(c3nc4c(cc3F)c(=O)c(C(=O)O)cn4-c3ccc(F)cc3F)C[C@@H]12` (some centres not stated), the Potency entry in assay [14], in assay [16] and in [11] was “inactive” throughout. In addition, the result in assay [15], in assay [3], in [4], in [7] and in assay [8] was inactive.
For `CC(=O)c1ccc2c(c1)N(CCCN(C)C)c1ccccc1S2`, the Potency entry in assay [2] and in [11] was “inactive” throughout. Moreover, the result in assay [3], in [4], in assay [7] and in [8] was inactive. Moreover, the Potency in assay [12] is 25.1 µM (active). Moreover, the max response in assay [13] is -6.13%.
